Compounds without any hit were thinned out: in the full panel of roughly 83,000, 20% have a hit.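 Interpretation: 100, growth as untreated; towards 0, rising growth inhibition; 0, no net growth; 0 to -100, cell death. Compounds scoring below 10 were considered active.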 Active and inactive are the calls of the source.
test system: MDA-MB-468 breast; experiment: NCI-60 one-dose screen, 48 h (100 = growth as untreated, 0 = no growth, -100 = all killed); settings: 10 µM unless noted

Row | SMILES | growth
1 | CSc1ccc(C(=NNS(=O)(=O)c2ccc(C)cc2)c2ccc(Cl)cc2)cc1 | 112% (inactive)
2 | CCC(=O)Oc1ccc(/C(=C(\C)c2ccccc2)c2ccc(OCCN3CCCCC3)cc2)cc1 | 70.3% (inactive)
3 | C=CC(=O)NCCOc1cccc(Nc2cc(NCCCNC(=O)C3CCC3)c(Br)cn2)c1 | -59.5% (active)
4 | N#CC1=C(N)Oc2c(c(=O)[nH]c3ccc(Cl)cc23)C12C(=O)c1ccccc1C2=O | 96.6% (inactive)
5 | CCN1CCN(c2nc(NNC(=O)Cc3ccccc3)nc(N3CCN(C(c4ccccc4)c4ccccc4)CC3)n2)CC1 | 12.2% (inactive)
6 | CC(C)c1ccc(C(=O)OCCCl)cc1 | 111% (inactive)
7 | Cc1nn(-c2ccccc2)c2ncnc(N/N=C/c3ccccc3O)c12 | -31.7% (active)
8 | Cn1ncc(Cl)c1-c1cc(C(=O)N[C@H](CN)Cc2ccc(F)c(F)c2)oc1Cl | -69.6% (active)
9 | N#CSc1c[nH]c2cccc(/C=C/C(=O)/C=C(/C=C/c3cccc4[nH]cc(SC#N)c34)OB(F)F)c12 | -32% (active)
10 | COc1ccc(Oc2[nH]n(C3=Nc4ccccc4Sc4ccccc43)c(=O)c2C#N)cc1 | 98.5% (inactive)
11 | Cc1nc(-c2cc3ccccc3c(N3CCN(C)CC3)n2)cs1 | 87% (inactive)
12 | O=C1NC(=O)c2c1c1c3ccccc3[nH]c1c1oc3cc(Br)ccc3c21 | 62.6% (inactive)
13 | CCCCC/C(C)=N\NC(N)=S | -6.78% (active)
14 | C[C@H]1[C@H](C)CC[C@]2(COC(=O)c3cccnc3)CC[C@]3(C)C(=CC[C@@H]4[C@@]5(C)CCCNC(C)(C)[C@@H]5CC[C@]43C)[C@H]12 | 42.5% (inactive)
15 | CCC1CCc2nc3sc(C(=O)Nc4ccccc4C)c(N)c3cc2C1 (stereo not given) | -0.179% (active)
16 | O=C(/C=C/c1cccc(Cl)c1)c1cccc(OCCCCOc2cccc(C(=O)/C=C/c3cccc(Cl)c3)c2)c1 | 99.2% (inactive)
17 | O=C(/C=C/c1ccc(Cl)cc1)c1ccc(O)c(CN2CCN(c3cc4c(cc3F)c(=O)c(C(=O)O)cn4C3CC3)CC2)c1 | 40.9% (inactive)
18 | FC(F)(F)c1ccc(/C=N/Nc2nnc3n2N=C(c2ccc(Cl)cc2)CS3)cc1 | 74.3% (inactive)

Row | SMILES | growth
19 | Clc1cccc(Nc2ncnc3ccc(-c4cncc(-n5cnnn5)c4)cc23)c1 | -31.6% (active)
20 | CC(C)(C)c1cc(C[P+](c2ccc(Cl)cc2)(c2ccc(Cl)cc2)c2ccc(Cl)cc2)cc(C(C)(C)C)c1O | 6.75% (active)
21 | CCNc1nc(-c2ccc(Cl)c(OC)c2)c(-c2ccnc(NCCNS(=O)(=O)c3ccc(Cl)cc3)n2)s1 | -8.24% (active)
22 | O=S(=O)(Nc1cc(Sc2nc3ccccc3s2)c(O)c2ccccc12)c1ccc2ccccc2c1 | -0.0972% (active)
23 | CCC(C)N(c1ccc(Cl)cc1)c1nc(-c2ccc(Br)cc2)cs1 (stereo not given) | 95.7% (inactive)
24 | CC(C)(C)c1ccc(S(=O)(=O)N[C@H]2CC[C@H]3[C@@H]4CCc5cc(O)c([N+](=O)[O-])cc5[C@H]4CC[C@]23C)cc1 | 99.9% (inactive)
25 | COc1cc(C2C=C(C)N=C3SC=CN32)cc(OC)c1OC (stereo not given) | 97.5% (inactive)
26 | CC1(C)CC[C@]2(CN)CC[C@]3(C)C(=CC[C@@H]4[C@@]5(C)CCCNC(C)(C)[C@@H]5CC[C@]43C)[C@H]2C1 | 96.1% (inactive)
27 | CC(=O)CC(c1cccs1)c1c(-c2ccccc2)[nH]c2ccccc12 (stereo not given) | 100% (inactive)
28 | O=C(Cc1ccccc1)Nc1nnc(NC2CCN(c3nnc(NC(=O)Cc4ccccc4)s3)CC2)s1 | 125% (inactive)
29 | CCCCN(CCCC)CCCCCCCCC(O)c1cc2ccccc2c2ccccc12 (stereo not given) | 29.1% (inactive)
30 | COc1ccc(COc2cc3oc(=O)c4cc(C(C)O)ccc4c3cc2OC)cc1 (stereo not given) | 41% (inactive)
31 | Cc1cc(Cl)nc(N(CCNc2ccnc3cc(Cl)ccc23)Cc2ccco2)n1 | 29.9% (inactive)
32 | N#CCCCCCn1c2ccccc2c2c3c(c4c5ccccc5[nH]c4c21)C(=O)N(O)C3=O | -32% (active)
33 | COc1ccc(C(=O)C2OC3=C(C(=O)CC(C)(C)C3)C2c2cccc(Oc3ccccc3)c2)cc1 (stereo not given) | 94.3% (inactive)
34 | CCOC(=O)/C=c1\sc2n(c1=O)C1C(NN=2)N(CC)C(=O)N1CC (stereo not given) | 48.4% (inactive)
35 | Nc1nc(Nc2ccccc2SSc2ccccc2Nc2nc(N)nc(-c3ccc4ccccc4c3)n2)nc(-c2ccc3ccccc3c2)n1 | 103% (inactive)

From PubChem BioAssay (NCI)
